# Sampled rows, rich in hits. Any-hit rate of the full collection: about 4.6%.
# TIM10 inh = growth inhibitors of isogenic TIM10 control yeast, primary screen, counter-screen for tim10-1 yeast inhibitor project, luminescence, uHTS | S. cerevisiae TIM10 strain growth, BacTiter-Glo luminescence, 24 h | inhibition, % at 10 µM | AID 463195, 2010 | hit rate 1.4% among 330,000;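 active = inhibition of 40% or more at the single tested concentration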;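 note: wild-type TIM10 isogenic control strain grown at permissive 25 °C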
# tim23-1 inh = growth inhibitors of tim23-1 mutant yeast, primary screen, luminescence, uHTS. hit rate 1.3% among 330,000. inhibition, % at 20 µM. S. cerevisiae tim23-1 growth, BacTiter-Glo luminescence, 24 h;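 active = growth inhibition of the mutant yeast at or above 50%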;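 note: temperature-sensitive mutant grown at 25 °C; plate controls were DMSO-treated mutant yeast for no effect and medium wells lacking yeast for full effect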
# PfHsp90 yeast 2 = growth inhibition of PfHsp90-expressing yeast, primary screen, antimalarial PfHsp90 inhibitor project, S. cerevisiae, BacTiter-Glo luminescence, single point, set 2. BacTiter-Glo ATP, 48 h; yeast lacking PDR1 and PDR3 efflux regulators. inhibition, % at 9.4 µM. hit rate 0.32% among 310,000;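 active = every replicate shows inhibition above about 80%, whatever the replicate mean, limit read from the data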;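 note: 0% = DMSO neutral controls and 100% = 20 µM radicicol positive controls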
# SKKanGAS inh = S. pyogenes SKKanGAS growth inhibitors in kanamycin, primary screen, streptokinase expression inhibitor project, SKKanGAS strain, BacTiter-Glo luminescence | 6 h | inhibition, % at 7.5 µM | hit rate 1.3% among 300,000;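 active = mean replicate score, as percent of positive control median, at least 50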;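 note: strain carries kanamycin resistance gene driven by streptokinase promoter and grows in 40 µg/ml kanamycin; loss of luminescence reflects streptokinase promoter inhibition or plain growth inhibition; 0% = median of DMSO wells and 100% = positive control at its reference dose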
# V-ATPase pH = regulators of yeast V-ATPase proton pumping, primary screen, pHLuorin cytosolic pH fluorescence | response, % at 10 µM | AID 504577, 2011 | S. cerevisiae | hit rate 0.37% among 350,000; in the data active = response mostly above about 7.3%, no sharp cut-off; inactive = mostly below about 5.4%; note: actives read high
# tim10-1 inh = growth inhibitors of tim10-1 mutant yeast, primary screen, luminescence, uHTS; S. cerevisiae tim10-1 ts strain growth, BacTiter-Glo, 24 h; inhibition, % at 20 µM; hit rate 2.2% among 330,000; AID 463190, 2010;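 active = inhibition of at least 40%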;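 note: mutant grown at 25 °C; 0% = DMSO wells with yeast and 100% = wells holding no yeast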
# tim10 confirm = growth inhibitors of wild-type TIM10 yeast, confirmation, counter-screen for tim10-1 synthetic lethality project, single concentration, luminescence, S. cerevisiae; inhibition, % at 10 µM; shares compounds with TIM10 inh; S. cerevisiae tim10 strain growth, BacTiter-Glo luminescence, 24 h; hit rate 63% among 4,600;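 active = inhibition of yeast growth at or above a set limit in either of two replicates at 10 µM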;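 note: this counterscreen used the strain with wild-type TIM10; 0% = yeast with DMSO and 100% = medium wells lacking yeast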
# * = called active by the depositor; u = inconclusive; x = not tested or not shown.
SMILES,TIM10 inh,tim23-1 inh,PfHsp90 yeast 2,SKKanGAS inh,V-ATPase pH,tim10-1 inh,tim10 confirm
COc1cccc(CC(=O)OCC(=O)NNC(=O)c2ccc(Br)cc2)c1,-10.9,-2.0,0.3,x,-1.6,-0.3,x
Cc1ccc2c(C)c(C(=O)NCCc3ccco3)oc2c1C,97.2*,24.1,8.1,-12.0,-1.8,17.5,9.3
Cc1cccc(NC(=S)N2CCC(NC(=O)c3cccc(F)c3)CC2)c1,-12.4,9.5,-6.6,10.1,3.2,-10.8,x
CCNC(=S)N/N=C/c1cc(C)n(-c2ccc(Cl)cc2)c1C,50.0*,29.1,7.2,0.2,1.9,33.2,16.1
CC1(C)c2[nH]c3ccccc3c2C[C@@H]2C(=O)N(Cc3ccccc3F)C(=O)N21,40.6*,27.2,-11.9,18.1,-2.0,36.5,25.6
Cc1nnc(SCc2ccc(Cl)c(Cl)c2)s1,1.8,5.5,-22.4,-5.4,-1.1,14.8,x
Cc1cccc(NC(=S)NN(Cc2ccccc2)c2ccccc2)c1C,43.3*,16.0,-11.9,8.2,0.8,29.6,-20.6
COc1ccc(Oc2nc(-c3ccccn3)nc3ccccc23)cc1,41.3*,45.4,x,79.7*,-0.3,13.4,34.3*
C=CCc1cccc(/C=N/NC(=O)CNc2ccccc2)c1O,5.2,10.7,10.8,22.1,3.2,24.3,x
O=C(/C=C\c1ccccc1[N+](=O)[O-])Nc1ccccc1,-10.6,4.4,10.3,2.4,-4.5,-28.0,x
CCN(CC)S(=O)(=O)c1ccc(/C=C/C(=O)Nc2cccc(F)c2)cc1,58.8*,27.7,-3.9,4.7,-0.2,39.5,-12.8
CCOc1ccc2nc(NC(=O)Nc3ccccc3)sc2c1,5.6,-1.8,-11.4,-17.0,3.0,10.0,x
CCOc1ccc(C(=O)O/N=C(\N)c2ccccn2)cc1,42.1*,37.9,42.9,6.9,-3.1,38.0,35.7*
O=C(CCC(=O)Nc1nnc(C2CCCCC2)s1)NCc1ccccc1,54.8*,12.2,-8.3,0.9,-0.2,2.3,-3.0
CC(=O)Nc1ccc(S(=O)(=O)N2CCC(C(=O)c3ccc(Cl)cc3)CC2)cc1,7.8,29.7,-9.4,-3.2,0.4,30.9,x
COc1ccc(C(=O)Oc2cc3c4c(c2)C(C)=CC(C)(C)N4C(=O)C3=O)cc1OC,46.3*,45.4,2.8,-2.2,1.0,37.8,48.2*
CCCC(=O)N/N=C1\CS(=O)(=O)N(C)c2ccsc21,-6.7,6.7,-6.1,-3.0,-0.9,2.3,x
CC(C)C[C@@H](CN)NC(=O)c1nc[nH]c1C(=O)N[C@@H](CC(=O)O)C(=O)CNC[C@H](C)NC(=O)c1nc[nH]c1C(=O)N[C@@H](CC(=O)O)C(=O)O,x,x,24.0,x,0.1,x,x
CCOc1ccc(Nc2nc(N(C)c3ccccc3)nc(N)c2[N+](=O)[O-])cc1,3.1,-8.7,1.4,9.2,1.0,-28.7,x
COc1cc2c(cc1OC)C(COc1ccc([N+](=O)[O-])cc1)NCC2 (stereo not drawn),15.4,11.7,0.3,10.7,-0.3,16.6,x
CCc1ccc(CNC(=O)C2CCN(S(=O)(=O)N3CCCCC3)CC2)cc1,x,x,x,x,-1.2,x,x
CCN(CC)C(=O)N1CCN(S(=O)(=O)c2c(C)cc(C)cc2C)CC1,40.4*,37.9,10.8,-1.2,-1.8,28.3,23.9
CC1(C)Oc2ccc3ccc(=O)oc3c2/C(=C/NC2CCCCC2)C1=O,54.4*,-1.0,-3.2,20.5,-1.6,39.8,41.6*
CC(NC(=O)C1CCN(S(=O)(=O)c2cccs2)CC1)c1cccc(Cl)c1 (stereo not drawn),4.6,0.6,-5.5,x,-0.4,5.5,x
CC(C)CN1CCC(=O)N([C@H](CO)Cc2ccccc2)CC1,6.4,4.5,12.6,5.4,3.8,2.6,x
SMILES,TIM10 inh,tim23-1 inh,PfHsp90 yeast 2,SKKanGAS inh,V-ATPase pH,tim10-1 inh,tim10 confirm
CCOc1ccc2nc(SCC(=O)N3CCCCCC3)c(C#N)cc2c1,15.0,16.9,-37.8,0.9,0.7,26.1,x
Cc1ccccc1Nc1nc(Nc2ccccc2C)nc(SC2=NCCS2)n1,42.0*,33.1,-19.6,11.8,0.8,30.6,45.2*
Oc1cc(OCc2ccccc2)ccc1-c1[nH]ncc1-c1ccccc1,49.9*,30.1,105.0*,73.1*,-2.5,-25.2,45.9*
O=C(NC(c1ccccc1)c1ccccc1)c1cccc(S(=O)(=O)NCc2ccccc2)c1,13.7,18.2,22.9,16.8,6.6,18.5,x
CC(C)(C)C1CCc2[nH]c3ccccc3c(=O)c2C1 (stereo not drawn),44.3*,45.7,28.2,-0.2,-5.5,29.3,33.2*
N#CC(Nc1ccccc1)c1ccccc1OCc1ccccc1 (stereo not drawn),41.7*,31.8,x,6.7,1.6,18.0,15.3
CN(C)CCCNS(=O)(=O)c1cc(Cl)ccc1Cl,-10.3,16.6,x,-15.1,2.2,4.7,x
O=C(NCc1cn(-c2ccccc2)nc1-c1ccc(F)cc1)c1cccc([N+](=O)[O-])c1,41.4*,6.0,-4.1,1.7,-3.5,32.8,21.2
CC(C)(O)c1[nH]c2cc(C(F)(F)F)ccc2c1C(C)(C)O,67.3*,7.8,-3.7,-5.3,-0.5,-6.2,3.9
O=C(C1CC(=O)N(c2ccc3c(c2)OCCO3)C1)N1CCCC(C(F)(F)F)C1 (stereo not drawn),2.4,2.6,11.0,1.0,-2.1,14.3,x
COc1ccc(/C(C)=N/NC(=S)NCCc2ccccc2)c(O)c1,43.2*,26.8,14.3,u,3.8,28.3,36.6*
COc1ccc(OC)c(-c2csc(NC(=O)Cc3ccccc3OC)n2)c1,11.0,39.9,-12.6,4.3,4.8,10.6,x
CCCCn1c(-c2csc3c2CCCC3)n[nH]c1=S,42.9*,34.0,x,9.5,x,20.5,24.4
Cc1nc([N+](=O)[O-])c(Sc2nc3ccccc3n2C)n1Cc1ccccc1,40.4*,37.1,1.5,19.9,-0.9,33.1,42.4*
CCN(C[C@H]1N[C@@](C)(C(=O)OC)[C@H]2C(=O)N(Cc3ccccc3)C(=O)[C@@H]12)S(=O)(=O)c1ccc(C(C)(C)C)cc1,90.0*,18.0,9.5,x,0.8,21.3,11.2
O=S(=O)(c1ccc(Cl)cc1)N1CCN=C1SCc1cccc(Cl)c1,-23.0,12.2,-8.7,-14.4,-0.5,22.1,x

# Screening results (PubChem BioAssay)
